Screens (PubChem BioAssay)
The list is not random: actives were taken first. Their share in the collection is about 3.2%.
PfGluPho inh – PfG6PD (Plasmodium falciparum) enzyme inhibition; PfGluPho enzyme, NADPH resazurin-diaphorase fluorescence; AID 504690; 350,000 compounds, 0.78% hits; inhibition, % at 20 µM;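 active = inhibition reaching at least a set limit at 20 µM in the primary screen, cut at about 59% in these data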
H9c2 protect – protects H9c2 cardiomyocytes from peroxide injury; H2O2 injury protection, ATPLite, 2 h; protection from H2O2 cell death, % at 20 µM; 360,000 compounds, 0.63% hits;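 active = compounds giving at least 50% protection of heart cells from peroxide-induced death in the single-dose screen, raw or plate-pattern-corrected value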
CRFBP-R2 agonist – CRF-BP/CRF-R2 complex agonism | HEK293 CRF-R2/CRF-BP, calcium dye fluorescence (FLIPR); percent of saturating CRF peptide response | AID 588473 | 350,000 compounds, 0.46% hits | activation, % at 13.2 µM;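 active = activation of at least 50%, plus an integration ratio under a set limit after plate pattern correction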
FAS TE block – blocks the thioesterase domain of human fatty acid synthase | P49327 | inhibition, % at 15 µM | AID 602261 | recombinant FAS-TE, OMFH fluorogenic substrate, fluorescence endpoint | 360,000 compounds, 0.67% hits;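 active = compounds whose normalised, plate-corrected inhibition of enzyme fluorescence in the single-dose primary screen is 50% or more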
aDG glyco up – increases alpha dystroglycan glycosylation | Pro5-aDG cells, alpha-DG glycosylation AlphaScreen (IIH6); 0% Pro5, 100% B10-LARGE cell signal | activation, % at 10 µM | 360,000 compounds, 0.22% hits | AID 624168;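 active = activation of at least 8% versus controls, or a plate z-score of at least 8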;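 also: Pro5 are CHO cells carrying HIG-tagged alpha-DG that lacks glycosylation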
CRFBP-R2 block – CRF-BP/CRF-R2 complex antagonism; inhibition, % at 11.8 µM; HEK293 CRF-R2/CRF-BP, CRF-induced calcium fluorescence; 350,000 compounds, 0.59% hits;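 active = inhibition of the ligand-induced calcium signal above about 50% at the single tested concentration, limit read from the data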
FAS-TE conf – confirmation of human fatty acid synthase thioesterase inhibitors | AID 624325 | shares compounds with FAS TE block | 2,300 compounds, 45% hits | inhibition, % at 15 µM | recombinant FAS-TE, OMFH fluorogenic substrate, fluorescence;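 active = compounds inhibiting the enzyme by at least 50% at 15 µM in any one of the replicates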
Hits are given with their value; – = inactive; · = no result shown.

SMILES | PfGluPho inh | H9c2 protect | CRFBP-R2 agonist | FAS TE block | aDG glyco up | CRFBP-R2 block | FAS-TE conf
Cc1ccc(C)c(S(=O)(=O)ON2C(=O)c3ccccc3C2=O)c1 | – | – | – | 83 | – | 63 | 88
O=C(OCc1cn([C@@H]2CN(Cc3cccs3)[C@@H](c3ccccc3)C[C@H]2O)nn1)c1ccccc1 | – | – | – | – | – | – | ·
Cc1ccsc1C(=O)N1CCC1(C)C(=O)Nc1cccc(C#N)c1 (stereo unspecified) | · | – | · | – | – | · | ·
CN(Cc1cccs1)C(=O)Cn1cnc2cc([N+](=O)[O-])ccc2c1=O | – | – | – | 52.6 | – | – | 55.4
CC(O)CNc1nc2c(c(=O)n(C)c(=O)n2C)n1C/C=C/c1ccccc1 (stereo unspecified) | – | – | – | – | – | – | ·
Cc1ccc(NC(=O)C2(c3ccc([N+](=O)[O-])cc3)CCCC2)cc1 | – | – | – | 60 | – | – | 51
Cc1ccc(CNC(=O)C(C(=O)NCc2ccc(C)o2)c2ncc(C(F)(F)F)cc2Cl)o1 | – | – | – | 62 | – | – | –
COc1ccc([N+](=O)[O-])cc1NC(=O)CCC(=O)c1cccs1 | – | – | – | 65.0 | – | – | 48.5
CN(C)c1ccc(NC(=O)COC(=O)c2ccc3c(c2)OCO3)cc1 | – | – | – | – | – | – | ·
Cc1nn(-c2ccccc2)c(N2CCCC2)c1/C=N/NC(=O)c1cccc(S(=O)(=O)Nc2ccc(Cl)cc2)c1 | – | – | – | 50.5 | – | – | –
CC(=O)c1cccc(NC(=O)NNC(=O)CCC(=O)Nc2ccc(C)c(C)c2)c1 | – | – | – | – | – | – | ·
O=C(/C=C\c1ccccc1[N+](=O)[O-])Nc1ccccc1 | – | – | – | – | – | – | ·
Cc1cccc(C(=O)Nc2nnc(-c3ccco3)o2)c1 | – | – | – | – | – | – | ·
CC(C)(C)c1ccc(OCCSc2nc3ccccc3n2CC(=O)O)cc1 | – | – | – | 78 | – | – | 87
O=C1[C@H]2[C@@H](c3ccc(F)cc3)N3C(=O)N(c4ccccc4)C(=O)[C@@]3(Cc3ccccc3)[C@H]2C(=O)N1C1CCCCC1 | – | – | – | 59 | – | – | 36
CCn1c(=S)sc2c(=O)n(-c3ccccc3)c(=S)[nH]c21 | – | – | – | – | – | – | ·
CCn1cc(/C=C(\NC(=O)c2ccc(OC)c(OC)c2)C(=O)NCCCN2CCOCC2)c2ccccc21 | – | – | – | – | – | – | ·
COc1ccc([N+](=O)[O-])cc1NC(=O)Cc1ccc(Cl)cc1 | – | – | – | 80.6 | – | – | –
CN(C(=O)c1cccc(NC(=O)Cc2ccc(NC(=O)C3CCN(S(=O)(=O)c4cccc([N+](=O)[O-])c4)CC3)cc2)c1)C1CCCC1 | – | – | – | 59 | – | – | –
CC(=O)N1CCOc2ccc(S(=O)(=O)N3CCC(C(=O)NCc4ccc(F)cc4)CC3)cc21 | – | – | – | – | – | – | ·
CN(C)S(=O)(=O)c1cccc(NC(=O)c2cc([N+](=O)[O-])ccc2N2CCCCC2)c1 | – | – | – | 59 | – | – | 55
CCOc1ccccc1N(CC)C(=O)c1ccc2c(=O)n3c(nc2c1)CCCCC3 | – | – | – | 57 | – | – | 77
Cc1cc(C)c(C#N)c(SCc2ccccc2)n1 | – | – | – | – | – | – | ·
CS(=O)(=O)Nc1cccc2cccnc12 | – | – | – | – | – | – | ·
COc1ccc(N2C(=O)C3ON(C4SC(=S)N(C)C4(C)C)C(c4ccc(Cl)cc4)C3C2=O)cc1 (stereo unspecified) | – | – | – | 71 | – | – | –
SMILES | PfGluPho inh | H9c2 protect | CRFBP-R2 agonist | FAS TE block | aDG glyco up | CRFBP-R2 block | FAS-TE conf
CC(Cc1ccccc1)NC(=O)CCNNC(=O)c1ccncc1 (stereo unspecified) | – | – | – | – | – | – | ·
Cc1ccc(NC(=O)c2cc([N+](=O)[O-])ccc2N2CCOCC2)cc1C | – | – | – | 74 | – | – | 78
COc1cc(C[C@@H](C)[C@@H](C)Cc2ccc(O)c(OC)c2)ccc1O | – | – | – | – | – | – | ·
COc1ccc(C(=O)Nc2cc([N+](=O)[O-])ccc2N2CCCC2)cc1 | – | – | – | 58 | – | – | 52
O=C(Cn1cnc2cc([N+](=O)[O-])ccc2c1=O)N(Cc1ccccc1)C1CCS(=O)(=O)C1 (stereo unspecified) | – | – | – | 56.8 | – | – | –
CC(=O)N(Cc1c(C)nn(-c2ccccc2)c1Cl)c1ccc(Cl)cc1 | – | – | – | – | – | – | ·
C/C=C/C=N/Nc1nc(-c2ccc([N+](=O)[O-])cc2)cs1 | – | – | – | – | – | – | ·
COc1cccc2[nH]c(C(=O)NCc3ccccc3)cc12 | – | – | – | – | – | – | ·
CC(CCc1ccco1)NC(=O)c1cccc2c1C(=O)N(C1CCCCC1)C2 (stereo unspecified) | – | – | – | 63 | – | 51 | –
CN1c2ccccc2C(C)(C)C12CC(c1ccc(S(=O)(=O)N3CCCCC3)cc1)=NO2 (stereo unspecified) | – | – | – | 75 | – | – | –
COc1ccc(C(=O)OCC(=O)NCc2ccc3c(c2)OCO3)cc1[N+](=O)[O-] | – | – | – | 50 | – | – | –
CC(=O)c1cccc(-c2ccnc3c2CC(C(=O)Nc2ccc(C(C)C)cc2)O3)c1 (stereo unspecified) | · | – | · | 55 | – | · | 59
CCc1ccc(C(=O)COC(=O)c2cc([N+](=O)[O-])ccc2NCCO)cc1 | – | – | – | 84 | – | – | 73
O=C(COC(=O)c1cccs1)Nc1cccc(S(=O)(=O)NC2=NCCCCC2)c1 | – | – | – | – | – | – | ·
Cc1c(C(=O)Nc2ccc(Cl)cc2)c2ccccn2c1C(=O)c1ccccc1 | – | – | – | – | – | – | ·
CC(NCCCOc1cccc2ccccc12)c1ccccc1 (stereo unspecified) | – | – | – | – | – | – | ·
